Results on 21 compounds are retold here after PubChem BioAssay (NCI).

Each structure is given as a SMILES string. This is part of a sample that, as a whole, favours compounds with a hit. Of some 83,000 tested, about 20% had one in any assay.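 Negative percent growth values reflect cell death: -40 means 40% of the cells present at the start died, and -100 means all died.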 Unmarked numbers belong to inactive results. Calls of active or inactive are those of the source. Rule for the calls: active = growth percent below 10; inactive = the rest.

Test in all cases: NCI-60 one-dose screen, 48 h (100 = growth as untreated, 0 = no growth, -100 = all killed)
What all share (conditions): 10 µM unless noted

Experiment [1] deals with BT-549 breast.
The test system of experiment [2] is MDA-MB-435 melanoma.
Experiment [3] has as its system SW-620 colon.
Experiment [4] relates to MCF7 breast.
The subject of experiment [5] is HCT-116 colon.
The subject of experiment [6] is HCC-2998 colon.
Experiment [7] has as its system KM12 colon.

In the case of `COc1ccc(/C=N/N=C(/c2ccccc2)c2ccc3nc(-c4ccc(Cl)cc4)[nH]c3c2)cc1`, the growth in experiment [1] is 85.7%; in experiment [2], 85%; in experiment [3], 88.3%; in experiment [4], 72%; in experiment [5], 75.4%; in experiment [6], 89.6%. Further, the growth in experiment [7] is 75.8%.

Regarding `CCOC(=O)c1ccc(NC2=C(Cl)C(=O)c3nc(C)ccc3C2=O)cc1`, the growth in experiment [2] is 21.6%; in experiment [3], -19.6% (active); in experiment [4] it was -14.5% (active); in experiment [6] it was 80.3%; in experiment [7], 50.8%.

Take `O=C(CCCCCCN1CC(=O)N2[C@@H](C3CC3)c3[nH]c4ccccc4c3C[C@H]2C1=O)NO`: the growth was 104% in experiment [1]; 40.3% in experiment [2]; 61.2% in experiment [3]; 39.9% in experiment [4]; 33.4% in experiment [5]; 108% in experiment [6]. The growth in experiment [7] was 84.2%.

On to `Cc1ccc2c(n1)C(=O)C(Cl)=C(Nc1cccc(C(=O)OC(C)(C)C)c1)C2=O`, for which the growth is 102% in experiment [1]; 97.9% in experiment [2]; 64.3% in experiment [3]; 53.3% in experiment [4]; 14% in experiment [5]; 113% in experiment [6]. Besides, the growth in experiment [7] was 99.2%.

With `COC(=O)c1cccc(NC2=CC(=O)C(C)=C(C)C2=O)c1`, the growth is 101% in experiment [1]; 101% in experiment [2]; 104% in experiment [3]; 71.3% in experiment [4]; 66.7% in experiment [5]; 110% in experiment [6]. Moreover, the growth in experiment [7] was 97.1%.

Consider `COc1cc(/C=N\NC(=O)c2ccc3nc(-c4ccc(Br)cc4)[nH]c3c2)cc(OC)c1OC`, for which the growth in experiment [1] is 38%; in experiment [2] it was 52.5%; in experiment [3] it was 79.1%; in experiment [4], 6.5% (active); in experiment [5] it was 18%; in experiment [6] it was 73.1%. Further, the growth in experiment [7] is 47.1%.

With `C#CCn1cc(/C=N/Nc2nc(-c3ccc(Br)cc3)cs2)c2ccccc21`, the growth in experiment [1] was 111%; in experiment [2] it was 106%; in experiment [3] it was 98.7%; in experiment [4], 64.1%; in experiment [5], 85.4%; in experiment [6], 116%. Also, the growth in experiment [7] was 104%.

Take `C(=N\Nc1nc(N/N=C/c2ccc3c(c2)OCO3)nc(N2CCCCC2)n1)/c1ccc2c(c1)OCO2`: the growth is 122% in experiment [1]; 98.5% in experiment [2]; 82.4% in experiment [3]; 54.8% in experiment [4]; 47.9% in experiment [5]; 83.8% in experiment [6]. In addition, in experiment [7], the growth was 86.2%.

Turning to `Cn1cc(-c2nc(N)nnc2-c2c[nH]c3ccc(Br)cc23)c2cc(F)ccc21`, the growth in experiment [1] was 96.9%; in experiment [2], 50.5%; in experiment [3], 95.1%; in experiment [4] it was 47.4%; in experiment [5], 100%; in experiment [6], 122%. For the same compound, the growth in experiment [7] was 74.7%.

Consider `O=C(CSc1nc2ccccc2c(=O)n1-c1ccc(S(=O)(=O)Nc2ccc(Cl)nn2)cc1)Nc1ccc(S(=O)(=O)Nc2ccc(Cl)nn2)cc1`, for which the growth is 99.7% in experiment [2]; 98.4% in experiment [3]; 95.3% in experiment [4]; 105% in experiment [5]; 120% in experiment [6]; 99.4% in experiment [7].

In the case of `CCCCCCN1C=C/C(=C\C(=O)n2ccc3ccccc32)c2ccccc21`, the growth in experiment [1] was 65%; in experiment [2], 84%; in experiment [3] it was 79.2%; in experiment [4] it was 29.2%; in experiment [5], 48.4%; in experiment [6], 34.6%. The growth in experiment [7] is 67.1%.

As to `Cc1ccc(N2CCN(C3=C(Cl)C(=O)c4ncccc4C3=O)CC2)cc1`, the growth in experiment [1] was 103%; in experiment [2], -81.2% (active); in experiment [3], -79.7% (active); in experiment [4], -62% (active); in experiment [5], -78.1% (active); in experiment [6], 104%. For the same compound, in experiment [7], the growth is 80%.

For the compound `CCOP(=O)(OCC)OC[C@]12CCC(C)(C)C[C@H]1C1=CC[C@@H]3[C@@]4(C)CC[C@H](OP(=O)(OCC)OCC)C(C)(C)[C@@H]4CC[C@@]3(C)[C@]1(C)CC2`, the growth is 54.1% in experiment [1]; 62.1% in experiment [2]; 68.4% in experiment [3]; 28.1% in experiment [4]; 73.1% in experiment [6]; 63.9% in experiment [7].

As for `COc1ccc(C(=NNS(=O)(=O)c2ccc(C)cc2)c2ccccc2)cc1OC`, the growth in experiment [1] is 112%; in experiment [2] it was 106%; in experiment [3], 101%; in experiment [4], 91.4%; in experiment [5] it was 96.3%; in experiment [6] it was 102%. For the same compound, the growth in experiment [7] is 105%.

As for `Cc1[nH]c(C(=O)Nc2ccc(S(=O)(=O)N3CCCCC3)cc2OCCOCCOCCOCCOCCOCCOCCOCCOCCOc2cc(S(=O)(=O)N3CCCCC3)ccc2NC(=O)c2[nH]c(C)c3c2CCCCC3=O)c2c1C(=O)CCCC2`, the growth in experiment [1] is 2.28% (active); in experiment [2] it was 18%; in experiment [3] it was 37.6%; in experiment [4], 11%; in experiment [5], -32.3% (active); in experiment [6] it was -38.4% (active). Further, the growth in experiment [7] was 29.1%.

For `Cc1[nH]c(C(=O)Nc2ccc(C(N)=O)cc2N2CCOC(C)C2)c(Cl)c1Cl` (stereo unspecified), the growth in experiment [1] was 98.3%; in experiment [2], 96.1%; in experiment [3], 109%; in experiment [4], 93%; in experiment [5], 92%; in experiment [6], 105%. Further, the growth in experiment [7] was 104%.

Consider `CCOC(=O)c1cccc(NC2=C(Cl)C(=O)C(C)=C(C)C2=O)c1`, for which the growth is 131% in experiment [1]; 104% in experiment [2]; 100% in experiment [3]; 84.7% in experiment [4]; 84.9% in experiment [5]; 111% in experiment [6]. The growth in experiment [7] is 89.6%.

Turning to `CCN(CC)S(=O)(=O)c1ccc(-c2nc(C(Cl)Cl)nc3cc(C)nn23)cc1`, the growth was 14.8% in experiment [2]; 6.12% (active) in experiment [3]; 23.5% in experiment [4]; 10% in experiment [5]; 23.8% in experiment [6]; 8.52% (active) in experiment [7].

With `Cc1ccc(C(=O)Nc2ccc(CNCCN3CCOCC3)c(C(F)(F)F)c2)cc1C#Cc1cnc2cccnn12`, the growth is -28% (active) in experiment [2]; 14.1% in experiment [3]; 6.79% (active) in experiment [4]; 2.51% (active) in experiment [5]; 6.09% (active) in experiment [6]; 1.77% (active) in experiment [7].

For `O=C1Nc2ccccc2/C1=C/c1ccc(OCC(=O)c2ccccc2)cc1`, the growth in experiment [1] was 118%; in experiment [2], 102%; in experiment [3], 102%; in experiment [4] it was 88.7%; in experiment [5] it was 94.4%; in experiment [6], 105%. Moreover, the growth in experiment [7] is 99.9%.

Regarding `N#Cc1c(-c2cccs2)cc(-c2cnccn2)nc1SCC(=O)N/N=C/c1ccccc1`, the growth is 14.8% in experiment [1]; 23.6% in experiment [2]; 8.83% (active) in experiment [3]; 19.4% in experiment [4]; -23.6% (active) in experiment [5]; 71% in experiment [6]. Further, in experiment [7], the growth was 33.2%.
